Results on 40 sequences are retold here after paper PMC11006913.

In this assay the target is NKX2-5 (Homo sapiens, UniProt P52952 125-210, R139K). The experiment in a line: PBM; 200 nM protein, PBS. Conditions: dsDNA, one strand shown.
NKX2-5, sequence (P52952 125-210 R139K): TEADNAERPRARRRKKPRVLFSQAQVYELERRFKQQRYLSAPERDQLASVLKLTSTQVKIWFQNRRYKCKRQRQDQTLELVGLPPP
As to AAGTACTC, the binding signal was 12.7 upbm affinity estimate (log intensity, higher = more binding, comparable within an allelic series).

Regarding CACTTGAC, the binding signal was 12.9 upbm affinity estimate (log intensity, higher = more binding, comparable within an allelic series).

Take ATTAAGTG: the binding signal is 12.7 upbm affinity estimate (log intensity, higher = more binding, comparable within an allelic series).

As to AGCACTTA, the binding signal is 12.9 upbm affinity estimate (log intensity, higher = more binding, comparable within an allelic series).

As to ACACTTAA, the binding signal was 13 upbm affinity estimate (log intensity, higher = more binding, comparable within an allelic series).

Regarding AGTACTTA, the binding signal is 12.9 upbm affinity estimate (log intensity, higher = more binding, comparable within an allelic series).

As for CACTTAAA, the binding signal was 13.1 upbm affinity estimate (log intensity, higher = more binding, comparable within an allelic series).

Regarding CAAGTGGC, the binding signal was 12.5 upbm affinity estimate (log intensity, higher = more binding, comparable within an allelic series).

As for GTACTTCA, the binding signal is 12.5 upbm affinity estimate (log intensity, higher = more binding, comparable within an allelic series).

As to CTCAAGTA, the binding signal is 12.7 upbm affinity estimate (log intensity, higher = more binding, comparable within an allelic series).

On to AGTACTTG, for which the binding signal is 12.5 upbm affinity estimate (log intensity, higher = more binding, comparable within an allelic series).

On to ACAAGTGG, for which the binding signal was 12.9 upbm affinity estimate (log intensity, higher = more binding, comparable within an allelic series).

For CCACTTAA, the binding signal was 13.4 upbm affinity estimate (log intensity, higher = more binding, comparable within an allelic series).

As to ATAAGTGG, the binding signal is 13.2 upbm affinity estimate (log intensity, higher = more binding, comparable within an allelic series).

As for AACCACTT, the binding signal is 12.9 upbm affinity estimate (log intensity, higher = more binding, comparable within an allelic series).

As for CCACTTGA, the binding signal is 13.4 upbm affinity estimate (log intensity, higher = more binding, comparable within an allelic series).

As for CACTTATC, the binding signal is 12.8 upbm affinity estimate (log intensity, higher = more binding, comparable within an allelic series).

As to AAGTACTT, the binding signal is 13.2 upbm affinity estimate (log intensity, higher = more binding, comparable within an allelic series).

As for ACACTTGA, the binding signal is 13 upbm affinity estimate (log intensity, higher = more binding, comparable within an allelic series).

In the case of CCCACTTA, the binding signal is 13 upbm affinity estimate (log intensity, higher = more binding, comparable within an allelic series).

With CCACTCAA, the binding signal was 12.5 upbm affinity estimate (log intensity, higher = more binding, comparable within an allelic series).

For the sequence GGTACTTA, the binding signal was 13.1 upbm affinity estimate (log intensity, higher = more binding, comparable within an allelic series).

In the case of AAGTGGCT, the binding signal is 12.5 upbm affinity estimate (log intensity, higher = more binding, comparable within an allelic series).

Regarding AAGCACTT, the binding signal is 12.7 upbm affinity estimate (log intensity, higher = more binding, comparable within an allelic series).

Take AAGTGGAT: the binding signal is 12.5 upbm affinity estimate (log intensity, higher = more binding, comparable within an allelic series).

As for AAGTGGAG, the binding signal is 12.2 upbm affinity estimate (log intensity, higher = more binding, comparable within an allelic series).

As to AAGTGGTA, the binding signal was 12.5 upbm affinity estimate (log intensity, higher = more binding, comparable within an allelic series).

Regarding ACCACTTG, the binding signal was 12.8 upbm affinity estimate (log intensity, higher = more binding, comparable within an allelic series).

On to CCACTTAG, for which the binding signal is 13.1 upbm affinity estimate (log intensity, higher = more binding, comparable within an allelic series).

With GGCACTTA, the binding signal is 13.1 upbm affinity estimate (log intensity, higher = more binding, comparable within an allelic series).

For the sequence ACTTAAGT, the binding signal was 12.8 upbm affinity estimate (log intensity, higher = more binding, comparable within an allelic series).

With CCACTTAC, the binding signal is 13 upbm affinity estimate (log intensity, higher = more binding, comparable within an allelic series).

Regarding CACTTAAC, the binding signal was 12.8 upbm affinity estimate (log intensity, higher = more binding, comparable within an allelic series).

As for AAGTACCC, the binding signal is 12.4 upbm affinity estimate (log intensity, higher = more binding, comparable within an allelic series).

As for TAAGTGTA, the binding signal is 12.5 upbm affinity estimate (log intensity, higher = more binding, comparable within an allelic series).

Take GCACTTCA: the binding signal was 12.5 upbm affinity estimate (log intensity, higher = more binding, comparable within an allelic series).

As to AACACTTA, the binding signal is 12.7 upbm affinity estimate (log intensity, higher = more binding, comparable within an allelic series).

For CACTTATG, the binding signal was 13 upbm affinity estimate (log intensity, higher = more binding, comparable within an allelic series).

Take GTACTTGA: the binding signal is 13 upbm affinity estimate (log intensity, higher = more binding, comparable within an allelic series).

For CACTTAAG, the binding signal was 13.2 upbm affinity estimate (log intensity, higher = more binding, comparable within an allelic series).
